Bioassay records from PubChem.
Rows were chosen to be rich in hits. Some 10% of all compounds tested hit in one or more screens of this group.
ELG1 DNA repair: qHTS screen for small molecules that inhibit ELG1-dependent DNA repair in human embryonic kidney (HEK293T) cells expressing luciferase-tagged ELG1 | Potency, µM (top dose mostly 46.1 µM), most hits filed as inhibitors | HEK293T ELG1-luciferase reporter, luminescence, 16 h; DNA damage induced by 5-fluorouridine | actives 2.3% (n = 330,000); further: nearly all actives have a fitted effect of over 55% in size
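In this reporter screen, reduction of luminescence relative to DMSO vehicle indicated activity. Compounds and 5-fluorouridine were added together to 2,000 cells per well, incubated for 16 hr at 37 °C, then developed with ONE-Glo.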
MCF10A rereplic: A quantitative high throughput screen for small molecules that induce DNA re-replication in MCF 10a normal breast cells. MCF 10A DNA re-replication, Hoechst nuclear intensity, 48 h. Potency, µM (highest dose often 46.1 µM), usual class: activators. actives 2.9% (n = 350,000). AID 624296, 2012; further: nearly all actives have a fitted effect of over 50% in size
SW480 rerep: A quantitative high throughput screen for small molecules that induce DNA re-replication in SW480 colon adenocarcinoma cells; SW480 DNA re-replication, Hoechst DNA content imaging, 48 h; Potency, µM (top dose mostly 46.1 µM), actives largely listed as activators; actives 1.8% (n = 340,000); further: nearly all actives have a fitted effect of over 55% in size
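Quantitative HTS format with DMSO vehicle controls; 48 hr drug incubation at 37 C, then 40 min Hoechst staining and scanning imager measurement at 405 nm excitation.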
RORgamma inh: qHTS for inhibitors of ROR gamma transcriptional activity. Nuclear receptor ROR-gamma (Mus musculus), P51450. Drosophila S2 Gal4-RORgamma UAS-luciferase reporter, 20 h. Potency, µM (highest dose often 53.6 µM), usual class: inhibitors. actives 5.4% (n = 310,000). AID 2551, 2010; further: nearly all actives have a fitted effect of over 60% in size
Target sequence (P51450 whole entry, looked up, the tested form may be a part): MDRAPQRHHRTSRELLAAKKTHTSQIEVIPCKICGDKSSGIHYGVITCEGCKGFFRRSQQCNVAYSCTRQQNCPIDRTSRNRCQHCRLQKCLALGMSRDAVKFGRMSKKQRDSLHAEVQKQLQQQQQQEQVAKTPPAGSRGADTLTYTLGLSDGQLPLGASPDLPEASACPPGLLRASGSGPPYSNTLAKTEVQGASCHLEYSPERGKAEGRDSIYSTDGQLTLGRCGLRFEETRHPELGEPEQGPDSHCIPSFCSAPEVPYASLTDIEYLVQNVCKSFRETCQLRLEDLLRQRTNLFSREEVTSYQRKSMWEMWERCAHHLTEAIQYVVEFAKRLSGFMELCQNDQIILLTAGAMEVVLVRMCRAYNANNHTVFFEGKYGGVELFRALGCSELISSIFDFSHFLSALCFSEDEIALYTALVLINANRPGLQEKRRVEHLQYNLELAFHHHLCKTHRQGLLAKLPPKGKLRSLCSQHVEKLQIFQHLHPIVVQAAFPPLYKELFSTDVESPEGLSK
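Stably transfected Drosophila Schneider cells are the test system, with ROR gamma fused to Gal4 and luciferase under UAS control; luminescence is read after 20 hr of 700 uM copper sulfate induction at ambient temperature.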
VP16 counter: VP16 counterscreen qHTS for inhibitors of ROR gamma transcriptional activity. Drosophila S2 Gal4-VP16 UAS-luciferase, luminescence, 20 h. actives 3.5% (n = 310,000). Potency, µM (highest dose often 53.6 µM), usual class: inhibitors;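 further: Gal4-VP16 expression switched on by copper sulfate through the metallothionein promoter; nearly all actives have a fitted effect of over 50% in size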
Hits are given with their value; – = inactive; ? = inconclusive; · = no result shown; [ ] = dose if it differs, or a comment. The call rests on the fitted dose curve; in most records, active means well fitted curve in the direction sought with a large enough effect; inconclusive means small, poorly fitted or top-dose-only effect, or another doubt; inactive means no such curve, though single readings can be large; an effect the other way counts as inactive or inconclusive.

SMILES | ELG1 DNA repair | MCF10A rereplic | SW480 rerep | RORgamma inh | VP16 counter
Cc1ccc(SCCNC(=S)Nc2ccccc2)cc1 | · | – | – | 0.794µM | 1µM
CC(C)C(NC(=O)c1ccccc1Br)c1ccccc1 (centres undefined) | – | – | – | – | –
COc1cccc(C(=O)CSc2nnc(-c3cc(OC)c(OC)c(OC)c3)o2)c1 | 21µM | – | – | – | –
COc1ccccc1C(=O)NNC(=O)c1cccc(F)c1 | ? | – | ? | 10µM | 10µM
N#CC1C(=O)NC(c2ccccc2)=CC1c1ccccc1 (centres undefined) | · | – | ? | · | ·
Cc1cc(C)n2nc(-c3ccc(Cl)cc3)cc2n1 | ? | – | – | – | –
Cc1cc(C(=O)N/N=C/c2cccc([N+](=O)[O-])c2O)n[nH]1 | – | – | – | 12.6µM | ?
COc1ccc(C2NCCc3c2[nH]c2ccccc32)cc1CN1CCc2cc(OC)c(OC)cc2C1C (centres undefined) | – | ? | ? | – | –
Cc1ccc(-c2cc(C(=O)NCc3ccccn3)c3ccccc3n2)cc1C | ? | 5.8µM | ? | ? | –
OCC#Cc1ncc(C(F)(F)F)cc1Cl | – | ? | ? | ? | 13µM
Cc1ccc(C)c(OCCC(=O)OCC(=O)Nc2cccnc2Cl)c1 | · | ? | – | · | ·
Cc1nnc(SCC(=O)NCCc2ccccc2)s1 | – | – | – | – | –
Cc1nc(=S)c2ccccc2[nH]1 | ? | – | – | 10µM | ?
Cc1ccc(S(=O)(=O)c2cc3cc(Br)ccc3oc2=O)cc1 | ? | ? | – | – | –
Cc1cccc2c1CC(C)(C)NC2=C(C#N)C#N | – | – | – | – | –
CCOC(=O)Cn1cnc2c(nnn2-c2ccc(F)cc2)c1=O | – | – | – | – | –
COc1ccc2nc(N3C(=O)CNC3=S)sc2c1 | ? | ? | – | 0.5µM | 5.6µM
CC(C)C[C@H](NC(=O)c1nc[nH]c1C(=O)NCC(=O)OC(C)(C)C)C(=O)OC(C)(C)C | ? | – | –[9.22 µM] | 7.1µM | ?
Cc1ccc(/C=N/NC(=O)c2ccc3nc[nH]c3c2)o1 | – | – | – | ? | –
CC(OC(=O)c1ccc2c(=O)n3c(nc2c1)CCC3)C(=O)NC1CCCCC1C (centres undefined) | – | – | – | – | –
C/C(=N\NC(=S)Nc1cccc(C)c1)c1ccccc1 | ? | – | –[9.22 µM] | 1.1µM | 7.9µM
Cc1ccc(Cl)cc1Nc1nc(-c2sc(NC(=O)C(C)(C)C)nc2C)cs1 | – | – | – | ? | 11µM
Cc1cccc(-c2cc(=O)c3cc(Br)ccc3o2)c1 | · | · | · | – | –
CCn1nc(C)cc1C(=O)Sc1cccc(Cl)c1 | – | 23.1µM | – | ? | ?
COc1ccc(OC)c2c1sc(=NC(=O)C(C)(C)C)n2C | – | – | – | – | –
SMILES | ELG1 DNA repair | MCF10A rereplic | SW480 rerep | RORgamma inh | VP16 counter
CCc1ccc(NC(=O)CNC(=O)Cn2ccc3ccccc3c2=O)cc1 | – | – | – | – | –
CNC(=S)NNS(=O)(=O)c1ccc(OC)cc1OC | – | – | – | – | –
Nc1nc(-c2ccc3c(c2)OCCO3)cs1 | ? | – | –[9.22 µM] | – | –
CCOC(=O)COc1ccccc1/C=N/O | – | – | – | – | –
Cc1ccc(NC(=O)c2ccccc2)cc1 | ? | – | – | – | ?
CCCCC(=O)NC(c1ccc(N(CC)CC)cc1)c1ccc2cccnc2c1O (centres undefined) | ? | ? | ? | 2.2µM | 2.8µM
O=C1N[C@@H](Cc2ccccc2)COC(=O)[C@@H](Cc2ccc(F)cc2)C/C=C\C[C@@H]1CC(=O)N(CCO)Cc1ccccc1 | ? | 23µM | ? | · | ·
CCCCCCCCCCOc1cc(OCCCCCCCCCC)cc(N(CC(=O)O)CC(=O)O)c1 | · | · | · | – | –
COc1cc2nc(/C=C/c3ccc(N(C)C)cc3)sc2cc1SC | – | 3.26µM | 20.6µM | – | –
Cc1noc(C)c1-c1nccc(NCc2cccs2)n1 | · | · | · | – | –
O=C1C=C(c2ccc(CO)cc2)C[C@@H](c2ccc3c(c2)OCO3)C1 | ? | 0.58µM | – | · | ·
CCN(C[C@H]1N[C@@](Cc2ccccc2)(C(=O)OC)[C@H]2C(=O)N(Cc3ccccc3)C(=O)[C@@H]12)C(=O)c1ccccc1 | – | – | – | · | ·
Cn1cc(-c2nc3cnc(Oc4ccccc4)nc3n(C)c2=O)c2ccccc21 | · | · | · | – | –
COc1ccc(NC(=O)CCCSc2nc(-c3ccco3)cc(C(F)(F)F)n2)cc1OC | 21µM | – | – | – | –
O=C(COC(=O)C1(c2ccc(Cl)cc2)CCCC1)NC1CCS(=O)(=O)C1 (centres undefined) | – | – | – | – | –
C[C@H](CO)N1C[C@H](C)[C@@H](CN(C)C(=O)Nc2ccccc2)Oc2ccc(NC(=O)Nc3ccccc3)cc2C1=O | – | – | – | · | ·
Cc1ccc(/C=N/Nc2nc(N3CCCCC3)nc(N3CCCCC3)n2)o1 | – | – | – | 8.9µM | ?
O=C(COc1cc2oc(=O)c3c(c2cc1Cl)CCC3)NCCCn1ccnc1 | – | 23.1µM | – | – | –
O=C(CC1C(=O)NCCN1Cc1ccccc1)NCCCOc1cccnc1 (centres undefined) | – | ? | – | – | –
COc1cccc(C(=O)NC(=S)Nc2ccc3c4c(cccc24)CC3)c1 | ? | – | – | 3.5µM | 11µM
COC(=O)C1(C)C=CC2(CCCCC2)N1C(=O)c1ccccc1 (centres undefined) | · | · | · | 10µM | –
O=C(CCl)N1N=C(c2cccs2)CC1c1ccco1 (centres undefined) | 23µM | 18µM | 12µM | 11µM | ?
Cc1ccc(Cn2c(=N)c(C(=O)NCc3ccco3)cc3c(=O)n4ccccc4nc32)cc1 | ? | 11.2µM | 3.55µM | – | –
CCOc1ccc2c(c1)nc(SCC(=O)c1ccc(Br)s1)n2C | – | – | ? | 14µM | ?
O=C(c1ccc(Cl)cc1)N1C2C=CC(C2)C1(C(F)(F)F)C(F)(F)F (centres undefined) | – | – | – | – | –
CCN(C(=O)CSc1nc2ccc([N+](=O)[O-])cc2s1)C1CCS(=O)(=O)C1 (centres undefined) | – | – | – | – | –
O=C(NCc1cccs1)C1CC(c2ccccc2O)=NO1 (centres undefined) | – | 18µM | – | ? | ?
COc1ccccc1-n1c(-c2ccc(NS(C)(=O)=O)cc2)n[nH]c1=S | – | – | – | – | –
